According to publication PMC5540273 (PLoS ONE, 2017):

test system: BMX; conditions: concentration: 1 μM, replicates: in singlicate; n = 1
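Note: KINOMEscan kinase panel screen.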

**Q.** Which “%Inh” value does the source give for `CN(c1ccc2c(c1)nc(NCc1ccccc1)n2C)c1ccnc(Nc2ccc(CS(C)(=O)=O)cc2)n1.Cl` [GW811603] here?
**A.** 0%

**Q.** How did the “%Inh” value turn out when `COc1cccc(C2=C(Nc3cccc(O)c3)C(=O)NC2=O)c1` [SB-390771] was run?
**A.** 4%

**Q.** For `O=C(Nc1c(F)cccc1F)c1cc(C(=O)c2ccccc2F)c[nH]1` [GSK1326180], which “%Inh” value is on record?
**A.** 18%

**Q.** For `CC(C)c1nc(-c2ccc(F)c(NS(=O)(=O)c3c(F)cccc3F)c2)c(-c2ccnc(Nc3ccc(N4CCOCC4)nc3)n2)s1` [GSK1804250], which “%Inh” value is on record?
**A.** 90%

**Q.** How did the “%Inh” value turn out when `Cl.O=C(Nc1ccc(Oc2ccc3[nH]c(NC(=O)c4ccco4)nc3c2)cc1)Nc1cc(C(F)(F)F)ccc1F` [GW683134] was run?
**A.** 1%

**Q.** For `c1ccc(Oc2ccc(Nc3ccnc4cc(-c5ccc(CN6CCCCC6)o5)ccc34)cc2)nc1` [GW567143], which “%Inh” value is on record?
**A.** 6%

**Q.** Which “%Inh” value does the source give for `N#CC1(c2cccc(C(=O)Nc3cccc(Oc4ccc5nc(NC(=O)C6CC6)sc5n4)c3)c2)CC1` here?
**A.** 0%

**Q.** For `CNc1nccc(-c2ccc3c(N)n[nH]c3c2)n1` [GSK2206003], which “%Inh” value is on record?
**A.** 2%

**Q.** How did the “%Inh” value turn out when `COc1cccc(NC(=O)NCCNc2ccnc(Nc3ccc(F)cc3)n2)c1` [GSK1379879] was run?
**A.** 4%

**Q.** How did the “%Inh” value turn out when `Cc1cccc(Nc2nc(N[C@H]3CCCC[C@H]3N)ncc2C(N)=O)c1.Cl` [GSK986310] was run?
**A.** 13%

**Q.** Which “%Inh” value does the source give for `COC(=O)Nc1nc2cc(Oc3ccc(NC(=O)Nc4cccc(SC)c4)cc3)ccc2[nH]1.Cl` [GW697999] here?
**A.** 0%

**Q.** Which “%Inh” value does the source give for `CN(c1ccc(NC(=O)N2CCN(CCCN3CCOCC3)CC2)cc1)c1ccnc(Nc2ccc(CS(C)(=O)=O)cc2)n1.Cl` [GW830899] here?
**A.** 0%
